Laboratory results published in PubChem BioAssay.
Records with an inconclusive call do not appear. For some of these results: Entries with a potency or affinity are not part of this list. The source made the active and inactive calls. Unless noted, how the calls were made is not given here.

Key:
[1] = viability loss in pontine glioma line – cell-based, SU-DIPG-XVII, MIPE5.0, CellTiter-Glo, qHTS, dose response (AID 1347060; cut-off not given, nearly all actives have AC50 up to about 26 µM;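 on AC50: cells exposed to compound for 48 hours before viability readout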); conditions: CellTiter-Glo ATP luminescence
[2] = compounds altering HSF1 focus formation in cells – imaging, Selleck Cancer Library (AID 1347162; in the data active means plate-normalised HSF1 focus index below about 0.46); conditions: human cells, HSF1 nuclear foci imaging, at 10 µM; SSMD: measured here: HSF1 foci SSMD mean; cell count: measured here: cell number; plate-normalised HSF1 focus index: stronger effect = lower value
[3] = compounds altering circadian rhythm period length – cell-based, LOPAC library, luminescence reporter (AID 2774); conditions: circadian reporter cells, at 7 µM, actives lie on both sides;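 further: values are relative to mean of DMSO wells on each plate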
[4] = system: Hepatitis C virus NS3 helicase; assay: blockers of NS3h binding to ssDNA – biochemical, fluorescence polarization, LOPAC1280 library, primary screen (AID 687035; in the data active means inhibition above about 37%); conditions: Purified HCV NS3 helicase, Cy5-dT15 ssDNA binding fluorescence polarization; stronger effect = higher value; concentration not given here
[5] = compounds altering Cy5-DNA-NS3h complex signal – biochemical, LOPAC1280, artefact control for HCV NS3 helicase inhibitor project (AID 687037); conditions: Cy5-DNA-NS3h complex fluorescence interference counterscreen
[6] = blockers of cellular phospholipid synthesis – cell-based, LOPAC library, screen 4, primary screen (AID 1347384); conditions: animal cells, phospholipid biosynthesis inhibition screen; at 10 µM
[7] = blockers of polyQ-driven CASP3 activation – cell-based (AID 1583); conditions: polyglutamine-induced caspase-3 activation, cell assay; stronger effect = higher value;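 tested at 10 µM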
[8] = yeast 75Q aggregation reduction – 75Q-TubU reporter (AID 1593); conditions: Yeast 75Q polyglutamine aggregation reporter
[9] = restoration of touch response, mutant HTT neurons – whole organism, C. elegans mechanosensory neurons, N-terminal huntingtin (AID 1599); conditions: C. elegans polyQ-huntingtin mechanosensory neurons, stronger effect = higher value
[10] = blockers of cytochrome c efflux from mitochondria – biochemical, purified mitochondria (AID 1603); conditions: stronger effect = lower value;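 further: mouse liver mitochondria challenged with calcium chloride; signal normalized to the plate average as 100%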
[11] = polyglutamine aggregate formation blockers (AID 1604); conditions: polyglutamine-induced protein aggregation inhibition assay; stronger effect = higher value; tested at 2.5 µM
[12] = glutamate transport activators, MN-1 cells, MN-1 cell line (AID 1612); conditions: MN-1 motor neuron cells, stronger effect = higher value;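 further: tested at 1 µM final; 0% = mean of DMSO vehicle wells on each plate; positive means more glutamate uptake than control and negative means less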
[13] = 75Q-TubH aggregate inhibition, S. cerevisiae, yeast (AID 1616); conditions: S. cerevisiae 75Q-TubH polyglutamine aggregation suppression; stronger effect = higher value
[14] = viability loss in pontine glioma line – cell-based, SU-DIPG-XIII, MIPE4.0, CellTiter-Glo, qHTS, dose response (AID 1347061; cut-off not given, nearly all actives have AC50 up to about 37 µM;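 further: cells exposed to compound for 48 hours before readout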); conditions: CellTiter-Glo ATP luminescence
[15] = GFP-Q80 aggregate reduction, neuronal-like cells, cell-based, NGF-treated PC12, GFPQ80 (AID 1614); conditions: PC12 NGF-treated GFP-polyQ80 inclusion reduction;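 further: lower means fewer inclusions and 0 means no inclusions at all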

O=C(CCCCCCC(=O)Nc1ccccc1)NO
AC50 [1]: 1.86 µM (active) | SSMD [2]: -0.489 | cell count [2]: 6970 | plate-normalised HSF1 focus index [2]: 0.984 (inactive)

C#CCN(C)CCCOc1ccc(Cl)cc1Cl
period change [3]: 0.03 h (inactive) | inhibition [4]: -6% (inactive) | fluorescence ratio (interference) [5]: 1 (inactive) | outcome [6]: inactive

COc1cc2c(c(OC)c1OC)-c1ccc(OC)c(=O)cc1[C@@H](NC(C)=O)CC2
inhibition [7]: -76.8% | score [8]: 1.26 | rescue above control [9]: -5.06 | cytochrome c release ratio [10]: 0.87 | inhibition of aggregation [11]: 97.2% | glutamate uptake change [12]: -10.3% | aggregation suppression score [13]: 1.64 | period change [3]: -0.41 h (inactive) | inhibition [4]: -1% (inactive) | fluorescence ratio (interference) [5]: 1 (inactive) | AC50 [1]: 0.0295 µM (active) | outcome [6]: inactive

C[C@H]1[C@H](NC(=O)/C(=N/OC(C)(C)C(=O)O)c2csc(N)n2)C(=O)N1S(=O)(=O)O (stereo in doubt)
outcome [14]: inactive

Clc1ccc(Cn2c(CN3CCCC3)nc3ccccc32)cc1
period change [3]: 0.175 h (inactive) | inhibition [4]: 0% (inactive) | fluorescence ratio (interference) [5]: 1 (inactive) | outcome [6]: inactive

NCCCNCCSP(=O)(O)O
period change [3]: -0.025 h (inactive) | inhibition [4]: -3% (inactive) | fluorescence ratio (interference) [5]: 1 (inactive) | outcome [6]: inactive

NC(N)=NC(N)=NCCc1ccccc1
outcome [1]: inactive

O=C1Cc2cc(CCN3CCN(c4nsc5ccccc45)CC3)c(Cl)cc2N1
inhibition [4]: 2% (inactive) | fluorescence ratio (interference) [5]: 1 (inactive) | outcome [6]: inactive

O=C(O)[C@H](O)[C@@H](O)[C@H](O[C@@H]1O[C@H](CO)[C@H](O)[C@H](O)[C@H]1O)[C@H](O)CO
outcome [1]: inactive

COc1cccc2c1C(=O)c1c(O)c3c(c(O)c1C2=O)C[C@@](O)(C(C)=O)C[C@@H]3O[C@H]1C[C@H](N)[C@H](O)[C@H](C)O1
AC50 [1]: 0.118 µM (active) | SSMD [2]: -15.6 | cell count [2]: 7130 | plate-normalised HSF1 focus index [2]: 0.198 (active)

CCN(CC)C(=O)c1ccc(O)c(OC)c1
period change [3]: -1.55 h (active) | inhibition [4]: 0% (inactive) | fluorescence ratio (interference) [5]: 1 (inactive) | outcome [6]: inactive

COc1cc2ncnc(Nc3ccc(F)c(Cl)c3)c2cc1OCCCN1CCOCC1
AC50 [14]: 38.2 µM (active) | SSMD [2]: -3.63 | cell count [2]: 5320 | plate-normalised HSF1 focus index [2]: 0.813 (inactive)

O=[N+]([O-])c1ccc(O)c2ncccc12
AC50 [1]: 6.61 µM (active)

CNCCCC1c2ccccc2C=Cc2ccccc21
period change [3]: -0.13 h (inactive) | inhibition [4]: -3% (inactive) | fluorescence ratio (interference) [5]: 0.9 (inactive) | outcome [6]: inactive

CN(N=O)C(=O)N[C@@H]1[C@@H](O)[C@H](O)[C@@H](CO)O[C@@H]1O
inhibition [7]: -0.83% | score [8]: 1.48 | rescue above control [9]: -12.1 | cytochrome c release ratio [10]: 1.09 | inhibition of aggregation [11]: 69% | glutamate uptake change [12]: -14.8% | inclusion score [15]: 2 | aggregation suppression score [13]: 1.03 | outcome [1]: inactive

CCCCCCCCCCCCCCCCCCCCCCO
outcome [14]: inactive

CCCN(CCC)CCc1cccc2c1CC(=O)N2
period change [3]: 0.155 h (inactive) | inhibition [4]: -3% (inactive) | fluorescence ratio (interference) [5]: 1 (inactive) | outcome [6]: inactive

OC(CCN1CCCCC1)(c1ccccc1)C1CC2C=CC1C2 (configuration not stated)
inhibition [4]: -3% (inactive) | fluorescence ratio (interference) [5]: 1 (inactive) | outcome [14]: inactive | outcome [6]: inactive

COc1c(C)c2c(c(O)c1C/C=C(\C)CCC(=O)OCCN1CCOCC1)C(=O)OC2
AC50 [1]: 0.59 µM (active) | SSMD [2]: -0.00851 | cell count [2]: 7610 | plate-normalised HSF1 focus index [2]: 0.999 (inactive)

CCN(C)C(=O)Oc1cccc([C@H](C)N(C)C)c1
outcome [14]: inactive

Cn1c(=O)c2c(ncn2CC2OCCO2)n(C)c1=O
outcome [1]: inactive

CNC1CCCN(c2c(F)cc3c(=O)c(C(=O)O)cn(C4CC4)c3c2OC)C1 (configuration not stated)
outcome [1]: inactive

Cc1cc(=O)oc2cc(O)ccc12
AC50 [14]: 0.418 µM (active)

CN1CCN(c2c(F)cc3c(=O)c(C(=O)O)cn4c3c2OCN4C)CC1
outcome [14]: inactive

O=C(O)CN(CCN(CC(=O)O)CC(=O)O)CCN(CC(=O)O)CC(=O)O
period change [3]: 0.145 h (inactive) | inhibition [4]: -2% (inactive) | fluorescence ratio (interference) [5]: 1 (inactive) | outcome [6]: inactive

CN1CCN(c2c(F)cc3c(=O)c(C(=O)O)cn(CCF)c3c2F)CC1
outcome [14]: inactive

COc1ccc2[nH]c(S(=O)Cc3ncc(C)c(OC)c3C)nc2n1 (configuration not stated)
outcome [1]: inactive

CC(=O)c1ccc2c(c1)N(CCCN(C)C)c1ccccc1S2
outcome [6]: inactive

CC(C)(Oc1ccc(C2CC2(Cl)Cl)cc1)C(=O)O (configuration not stated)
period change [3]: 0.045 h (inactive) | inhibition [4]: -1% (inactive) | fluorescence ratio (interference) [5]: 1 (inactive) | outcome [14]: inactive | outcome [6]: inactive

CC(C)Cn1cnc2c(N)nc3ccccc3c21
outcome [1]: inactive

O=C(O)c1cc(=O)[nH]c(=O)[nH]1
outcome [1]: inactive

Cc1nc(Nc2ncc(C(=O)Nc3c(C)cccc3Cl)s2)cc(N2CCN(CCO)CC2)n1
AC50 [1]: 16.6 µM (active) | SSMD [2]: -0.87 | cell count [2]: 6550 | plate-normalised HSF1 focus index [2]: 0.957 (inactive)

C[C@@H](O)[C@H]1C(=O)N2C(C(=O)O)=C(SCCN=CN)C[C@H]12
inhibition [4]: -1% (inactive) | fluorescence ratio (interference) [5]: 1 (inactive) | outcome [6]: inactive

CNCCc1ccccn1
inhibition [7]: 24.5% | score [8]: 1.2 | rescue above control [9]: -9.72 | cytochrome c release ratio [10]: 0.91 | inhibition of aggregation [11]: 75.9% | glutamate uptake change [12]: -5.29% | inclusion score [15]: 2 | aggregation suppression score [13]: 1.84

N=C(N)N1CCc2ccccc2C1
outcome [6]: inactive

CC(=O)Oc1cc(C(C)C)c(OCCN(C)C)cc1C
period change [3]: -0.155 h (inactive) | inhibition [4]: -6% (inactive) | fluorescence ratio (interference) [5]: 1 (inactive) | outcome [6]: inactive

CN(C(=O)CN(CCO)CC(=O)N(C)C(C)(C)Cc1ccccc1)C(C)(C)Cc1ccccc1
inhibition [7]: -62.8% | score [8]: 1.1 | rescue above control [9]: 0 | cytochrome c release ratio [10]: 5.27 | inhibition of aggregation [11]: 66.7% | glutamate uptake change [12]: -0.7% | aggregation suppression score [13]: 1.14

CN(C)CC/C=C1\c2ccccc2Sc2ccc(Cl)cc21
inhibition [7]: 3.29% | score [8]: 0.95 | rescue above control [9]: 0 | cytochrome c release ratio [10]: 1.06 | inhibition of aggregation [11]: 59.1% | glutamate uptake change [12]: 14.9% | aggregation suppression score [13]: 0.956

Cc1c(N)c(=O)n(-c2ccccc2)n1C
inhibition [7]: 13.4% | score [8]: 1.65 | rescue above control [9]: -0.44 | cytochrome c release ratio [10]: 0.9 | inhibition of aggregation [11]: 81.5% | glutamate uptake change [12]: -10.8% | inclusion score [15]: 1 | aggregation suppression score [13]: 1.31

CC(=O)N[C@@H](CC(C)C)C(=O)O
inhibition [7]: 23.7% | score [8]: 0.82 | rescue above control [9]: 14.2 | cytochrome c release ratio [10]: 1.03 | inhibition of aggregation [11]: 74.7% | glutamate uptake change [12]: 2.89% | inclusion score [15]: 2 | aggregation suppression score [13]: 0.909
